hgDAF12 agonist – H. glycines DAF-12 receptor agonists, primary screen, cell-based, luminescence, HEK293, GAL4 fusion, UAS-luciferase; Nuclear hormone receptor DAF-12 (Heterodera glycines), GAL4 fusion; HEK293 GAL4-hgDAF12 UAS-luciferase reporter, agonist luminescence; normalized to butyrate control; activation, % at 6.8 µM; hit rate 1.8% among 370,000; AID 687014, 2013;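 active = activation above a cutoff set at the mean of all screened compounds plus 3 SD, cut at about 10% in these data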;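 note: 0% = DMSO wells and 100% = sodium butyrate wells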
DAX1 inh-1 – DAX1 (NR0B1) inhibitors on StAR promoter, primary screen, cell-based, luminescence, SF-1 (NR5A1), full-length DAX-1; hit rate 1.1% among 370,000; HEK293T StAR-luciferase reporter, SF-1/DAX-1 repression relief; inhibition, % at 6.8 µM; AID 652010, 2013;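 active = inhibition above the mean over all tested compounds plus 3 SD, cut at about 3.6% in these data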;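 note: 0% = DAX-1 cells with DMSO and 100% = cells lacking DAX-1 with DMSO; higher inhibition means more luminescence from relief of DAX-1 repression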
GAA850 FXN act – FXN promoter activators, primary screen, cell-based, luciferase luminescence, HEK293 lucGAA850 | HEK293 lucGAA850 FXN promoter luciferase reporter, 24 h; percent of 10 µM SAHA response | activation, % at 6 µM | hit rate 0.56% among 360,000 | AID 540364, 2011;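 active = activation above the average of all compounds screened plus 3 SD, cutoff fixed separately per campaign, cut at about 7.5% in these data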;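 note: 0% = DMSO wells and 100% = 10 µM SAHA wells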
DAX1 inh-2 – DAX1 (NR0B1) inhibitors, primary screen, cell-based, HEK293, Gal4-DAX1, luciferase luminescence. HEK293 Gal4-DAX1 luciferase reporter. inhibition, % at 6.75 µM. hit rate 0.99% among 340,000. AID 504766, 2011;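 active = inhibition above the mean over all tested compounds plus 3 SD, cut at about 4.2% in these data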;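 note: 0% = DAX1-transfected cells with DMSO and 100% = empty-vector control cells with DMSO; inhibition shows as a rise in luminescence from relieved DAX1 repression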
hcDAF12 agonist – H. contortus DAF-12 nuclear receptor activators, primary screen, cell-based, luminescence, HEK293, lit1-tk-luc reporter; hit rate 1.4% among 370,000; activation, % at 6.8 µM; AID 652067, 2013; HEK293 hcDAF-12 lit1-tk-luc reporter; 0% DMSO, 100% Δ7-dafachronic acid;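 active = activation above the mean of all tested compounds plus 3 SD, cut at about 5.5% in these data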;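 note: 100% = response to 3 µM Δ7-dafachronic acid high control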
ssDAF12 agonist – S. stercoralis DAF-12 nuclear receptor activators, primary screen, cell-based, luminescence, HEK293, GRIP1 co-expression, lit1-tk-luc; hit rate 1% among 370,000; activation, % at 6.8 µM; HEK293 ssDAF-12/GRIP1 lit1-tk-luc reporter; % of 3 µM dafachronic acid response; AID 652126, 2013; Nuclear hormone receptor DAF-12 (Strongyloides stercoralis);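 active = activation above the mean over all tested compounds plus 3 SD, cut at about 0.9% in these data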;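 note: 0% = DMSO-only wells and 100% = 3 µM delta7-dafachronic acid wells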
LXRb hcDAF ctr – LXR agonists, Gal4 luciferase reporter, confirmation, counter-screen for hcDAF-12 agonist project, cell-based, luminescence, HEK293, H. contortus campaign. shares compounds with hcDAF12 agonist. HEK293 Gal4-LXR tk-luc reporter, 24 h; normalized: DMSO 0%, positive control 100%. activation, % at 6.8 µM. 3,400 tested, under 10 active;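 active = mean percent activation of the reporter above a cutoff set as the average over tested compounds plus their standard deviation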
Target sequence (P55055 whole entry, looked up, the tested form may be a part): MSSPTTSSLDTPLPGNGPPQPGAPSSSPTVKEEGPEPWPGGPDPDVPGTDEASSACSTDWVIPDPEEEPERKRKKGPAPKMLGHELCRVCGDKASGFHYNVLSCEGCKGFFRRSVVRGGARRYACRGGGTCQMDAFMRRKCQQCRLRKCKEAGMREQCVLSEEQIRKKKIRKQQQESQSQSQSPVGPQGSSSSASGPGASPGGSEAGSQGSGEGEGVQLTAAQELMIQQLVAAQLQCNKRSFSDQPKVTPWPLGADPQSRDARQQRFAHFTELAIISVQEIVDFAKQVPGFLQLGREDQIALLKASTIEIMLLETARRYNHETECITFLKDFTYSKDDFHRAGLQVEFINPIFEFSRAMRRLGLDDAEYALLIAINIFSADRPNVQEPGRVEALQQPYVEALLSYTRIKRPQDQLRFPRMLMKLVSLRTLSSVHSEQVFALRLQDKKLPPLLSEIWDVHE
hcDAF12 conf – H. contortus DAF-12 receptor agonists, confirmation, cell-based, luminescence, HEK293, lit1-tk-luc, triplicate | shares compounds with hcDAF12 agonist | HEK293 hcDAF-12 lit1-tk-luc reporter; % of Δ7-dafachronic acid response | activation, % at 6.8 µM | hit rate 61% among 3,400;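 active = mean activation across triplicate tests above the threshold derived from the earlier primary screen, cut at about 5.5% in these data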;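 note: 0% = DMSO only wells and 100% = 3 µM Δ7-dafachronic acid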
Starred values were filed as active, the others as inactive; / = no result shown. Compounds with a hit are over-represented: about 4.5% of the library has one in this group of screens.

SMILES	hgDAF12 agonist	DAX1 inh-1	GAA850 FXN act	DAX1 inh-2	hcDAF12 agonist	ssDAF12 agonist	LXRb hcDAF ctr	hcDAF12 conf
CCc1nc2ccc(C(=O)NCCCn3ccnc3)cn2c1N(C)C(=O)C1CCCCC1	-2.6	0.9	-1.0	/	-1.2	-1.3	/	/
CN(N=Cc1ccccc1O)c1ccc2ccccc2n1	12.2*	2.2	0.5	4.0	8.6*	2.4*	1.8	12.2*
COc1ccccc1CCNC(=O)CCn1c(=O)c2cccn2c2ccc(F)cc21	-1.0	0.0	1.2	0.0	-1.5	-1.1	/	/
N/C(=N\OC(=O)c1ccccc1Cl)c1ccccn1	-1.9	3.0	-6.9	-4.2	7.0*	-0.3	1.6	11.1*
COc1ccc(NC(=O)C2C(c3ccc4c(c3)OCO4)=Nc3ccccc3N2C(=O)c2cccc(C(F)(F)F)c2)cc1 (stereo not given)	3.7	2.6	/	/	1.4	0.1	/	/
COc1ccc(-c2ccc(N3C(c4ccsc4)=Cc4ccc(F)cc4C3c3c[nH]c4ccccc34)cc2)cc1 (stereo not given)	8.6	-1.2	/	/	8.5*	1.5*	0.1	6.9*
CSC[C@@H]1NC(=S)N(c2ccc(C)cc2)C1=O	-3.6	-0.4	2.6	2.0	-1.6	-0.9	/	/
Cc1ccc(S(=O)(=O)NCC(=O)OC(C(=O)c2ccccc2)c2ccccc2)cc1 (stereo not given)	1.2	0.3	-1.6	0.2	1.2	-1.7	/	/
COc1ccc(/C=C2\SC(=O)N(CCC(=O)N(C)C3CCS(=O)(=O)C3)C2=O)cc1 (stereo not given)	-0.8	0.2	1.9	0.4	-0.7	-0.7	/	/
CCCCn1cnc2c(sc3nc4c(cc32)CSC(C)(C)C4)c1=O	12.8*	1.2	3.0	3.2	7.0*	-0.5	1.2	5.6*
O=C(CN1c2cccc3cccc(c23)S1(=O)=O)NC1CCCCC1	2.5	0.6	2.0	-0.6	0.2	-1.5	/	/
CCOC(=O)N/C(N)=N/c1nc2ccccc2s1	10.6*	4.2*	3.6	0.4	7.0*	0.2	1.3	5.2
CSCCC(NC(=O)c1ccc(Cl)cc1)C(=O)OCC(=O)Nc1cc(Cl)ccc1C#N (stereo not given)	0.9	-0.3	2.2	0.4	7.5*	0.3	-0.3	3.3
O=C(c1ccc(C(F)(F)F)cc1)N(CCCn1ccnc1)C(c1ccccn1)c1nc2ccccc2[nH]1 (stereo not given)	5.2	1.6	/	/	7.5*	0.5	-0.1	4.7
COc1ccc2cc(C3CC(c4ccco4)=NN3S(C)(=O)=O)c(Cl)nc2c1 (stereo not given)	-1.6	0.0	2.0	3.4	0.0	-1.4	/	/
O=C(OCc1nc2ccccc2s1)c1cnccn1	6.8	0.9	1.4	3.0	8.2*	0.2	0.6	9.8*
O=C(Nc1ccccc1Cl)c1csc(-c2cccnc2)n1	9.0	0.0	3.8	5.0*	7.6*	2.8*	0.2	6.7*
c1ccc(-c2cccc3[nH]cc(-c4ccccc4)c23)cc1	-0.7	-0.2	/	/	-1.3	-1.1	/	/
Cc1cc2nc(-c3ccccc3)c(CC3CCCCC3)n2c(C)c1Br	3.8	3.5	/	/	6.9*	0.9*	-0.2	2.9
CC(=NNc1nc2ccccc2s1)c1ncccn1	12.4*	-1.5	-13.9	-3.9	11.2*	-0.1	0.1	0.9
CCn1cc(Cl)c(C(=O)N2N=C3/C(=C/c4cccs4)CCCC3C2c2cccs2)n1 (stereo not given)	2.0	-0.6	-1.8	-0.5	6.6*	-0.7	-0.1	4.7
COc1cc(NS(=O)(=O)c2ccc(NC(=O)c3ccco3)cc2)nc(OC)n1	4.9	0.0	-0.4	0.3	-2.0	-1.1	/	/
O=C(NCCN1C(=O)C2C3C=CC(C3)C2C1=O)Nc1ccccc1 (stereo not given)	1.4	1.6	2.0	0.5	-0.9	-1.8	/	/
O=Nc1ccc(O)c2ncccc12	-11.8	-2.9	-12.8	-2.5	-1.3	-1.6	/	/
Cc1c(C(=O)Nc2ccccn2)oc2c(Cl)cccc12	2.1	0.1	2.6	3.5	8.8*	2.0*	0.2	6.5*
SMILES	hgDAF12 agonist	DAX1 inh-1	GAA850 FXN act	DAX1 inh-2	hcDAF12 agonist	ssDAF12 agonist	LXRb hcDAF ctr	hcDAF12 conf
Cc1ccc(C(=O)NCC(=O)Nc2ccc3c(c2)CCC3)cc1	3.9	1.5	4.0	3.8	2.7	-0.8	/	/
Cc1ccccc1CN1CCCCC(NC(=O)c2ccc(Br)cc2)C1=O (stereo not given)	-1.6	-3.6	/	/	-5.9	-2.0	/	/
Cc1cccc(/C=N/c2sc3c(c2C#N)CCN(Cc2ccccc2)C3)c1O	0.1	0.2	1.2	3.4	13.6*	0.7	0.0	6.7*
CN1/C(=C/C(=O)c2cccs2)Sc2ccccc21	17.7*	4.4*	2.1	1.0	21.8*	4.5*	2.2	24.0*
O=C(O)CCNC(=O)CCCn1nnc2ccccc2c1=O	-0.8	-0.5	1.7	-1.1	-0.1	-1.3	/	/
O=c1[nH]cnc2c1c(-c1ccccc1)cn2-c1ccccc1	-1.3	0.0	3.0	-0.5	0.2	-1.5	/	/
COc1ccc(Cl)cc1NC(=O)c1cc(C2CC2)on1	2.7	/	/	/	7.6*	-1.2	-0.1	5.3
C=CC[C@@H](CC(=O)N(CCO)Cc1ccccc1)C(=O)N[C@H](COC(=O)[C@@H](CC=C)Cc1ccc(F)cc1)c1ccccc1	0.5	-0.9	-9.0	-0.4	7.6*	-1.4	-0.3	0.6
CCOC(=O)c1c(C)oc2c1c(CN1CCN(C(=O)OCC)CC1)c(O)c1ccccc12	13.0*	1.9	1.5	1.3	8.6*	0.7	0.4	5.1
O=C(c1cc(C2CC2)on1)N(C1CCCCC1)C1CCCCC1	-1.7	-1.9	/	/	-2.7	-1.1	/	/
CC(O)CNC(=O)C1CCN(Cc2ccc(OCc3ccccc3)cc2)CC1 (stereo not given)	7.5	1.1	1.7	3.6	-0.1	-1.0	/	/

Bioassay records deposited in PubChem by The Scripps Research Institute Molecular Screening Center.
